Ba/F3 V617F tox – reduced viability of JAK2V617F-dependent Ba/F3 cells, primary screen, JAK2V617F inhibitor project, cell-based, Ba/F3 EpoR-JAK2V617F, luminescence; actives 1.1% (n = 220,000); ATP luminescence; AID 1446, 2008; inhibition, % at 5.6 µM;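 active means inhibition above the campaign mean plus 3 SD over all tested compounds, cut at about 24% in these data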;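 further: cytokine-independent growth of Ba/F3 cells driven by EpoR plus mutant JAK2; 0% = DMSO-treated cells and 100% = JAK inhibitor I control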
KLF5 inh – KLF5 expression inhibitors, primary screen, DLD-1 cells, luminescence | DLD-1 KLF5 promoter-luciferase reporter | inhibition, % at 5 µM | actives 0.23% (n = 290,000);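 active means inhibition above a per-plate limit of that plate's mean compound inhibition plus 3 SD, cut at about 60% in these data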;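 further: 0% = DMSO wells and 100% = LY294002 at 200 µM; higher means less KLF5 promoter-driven luciferase light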
APP transl inh – inhibitors of APP translation via 5'UTR reporter, primary screen, APP 5'UTR luciferase, SH-SY5Y cells; AID 1285, 2008; actives 0.82% (n = 190,000); inhibition, % at 2 µM; SH-SY5Y APP 5'UTR-luciferase reporter, luminescence;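 active means inhibition above a set limit, derived from the sample mean plus 3 SD, cut at about 45% in these data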
BaF3 parental – parental Ba/F3 cell viability inhibition, counter-screen for JAK2V617F inhibitor project, murine pro-B, CellTiter-Glo luminescence | CellTiter-Glo ATP luminescence | actives 1.1% (n = 220,000) | AID 1486, 2009 | inhibition, % at 5.6 µM;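 active means inhibition above a per-campaign cutoff, the mean inhibition of all tested compounds plus 3 SD, cut at about 27% in these data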;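 further: 0% = DMSO wells and 100% = JAK Inhibitor I control wells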
IEC-6 tox – cytotoxicity in IEC-6 intestinal epithelial cells, primary screen, cytotoxicity control for KLF5 inhibitor project, cell-based, luminescence; IEC-6 cytotoxicity, luminescence viability; inhibition, % at 5 µM; actives 0.78% (n = 290,000); AID 1825, 2009;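 further: 0% = plate median of test compound wells and 100% = cytotoxic reference compound wells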
IEC-6 cytotox cf – cytotoxic compounds in IEC-6 epithelial cells, confirmation, cytotoxicity control, cell-based, luminescence; IEC-6 rat intestinal epithelial viability; inhibition, % at 5 µM; actives 63% (n = 1,900); shares compounds with IEC-6 tox;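 further: 0% = vehicle and 100% = reference cytotoxic drug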
* hit, by the source's call; · = no result given. Compounds with a hit are over-represented: about 1.9% of the library has one in this group of screens. Unless noted, no stated cut-off is given here; in the data, active means inhibition above about 22%; inactive means the rest.

SMILES	Ba/F3 V617F tox	KLF5 inh	APP transl inh	BaF3 parental	IEC-6 tox	IEC-6 cytotox cf
Cc1ccc2c(c1)cc1c(=O)n(CC(=O)NCCN3CCCC3)nc(C)n12	·	-31	·	·	-5	·
N#Cc1c(NC(=O)C2CC(Cl)=CCC2C(=O)O)sc2c1CCCC2 (stereo not given)	-4	-17	-10	1	-1	·
COC(=O)c1cc(C(=O)c2c(C)cc3ccccn23)cc([N+](=O)[O-])c1	·	3	·	·	44*	48*
CCCc1cc(CNC(=O)C2CCC(=O)N(Cc3ccccc3OC)C2)on1 (stereo not given)	·	-24	·	·	-3	·
CCN(c1ccccc1)S(=O)(=O)c1ccc(Oc2ccc(-n3ccnc3)cc2)nc1	11	-7	2	20	30*	29*
COC(=O)c1cc(C(=O)N2CCN(c3ncccn3)CC2)cc([N+](=O)[O-])c1	·	-8	·	·	-5	·
COc1ccc(C2(C)NC(=O)NC2=O)cc1OC (stereo not given)	·	-3	·	·	4	·
CCN(CC)c1ccc2c(Cl)c(Br)c(=O)oc2c1	1	-25	5	3	50*	27*
O=C(Nc1nc2c(F)cc(F)cc2s1)C1CC1	·	-48	·	·	-4	·
O=C(Nc1ccc(N2CCN(C(=O)c3cccs3)CC2)cc1)c1ccc([N+](=O)[O-])o1	·	47	·	·	101*	96*
COc1cc(C(=O)N2CCN(C)C(C)C2)ccc1OC1CCN(C(C)=O)CC1 (stereo not given)	·	-25	·	·	0	·
CN1CCC(NCCC(c2ccc(F)cc2)c2ccc(Cl)cc2)CC1 (stereo not given)	·	-30	·	·	49*	100*
COC(=O)Nc1nc(-c2ccccc2)c(C(=O)c2ccccc2)s1	80*	53	95*	78*	84*	56*
COc1cccc2sc(Nc3nc(-c4ccccn4)cs3)nc12	51*	25	84*	53*	89*	96*
O=C(NC1CCCCC1)C(c1ccc(F)cc1)N(Cc1ccco1)C(=O)CN1C(=O)c2ccccc2S1(=O)=O (stereo not given)	-2	13	-25	1	5	·
CC(C)(C)C(=O)/C(=C/c1ccc(Cl)cc1)n1cncn1	·	19	·	·	29*	19
O=[N+]([O-])c1cccnc1S(=O)(=O)c1ccccc1	·	20	·	·	41*	9
Cc1nnc(N/N=C/c2ccccc2O)n1N	4	-4	14	0	102*	4
CCN(CC(=O)NCc1ccc(F)cc1)C(=O)/C=C/c1ccc(OC)c(S(=O)(=O)NC(C)C)c1	·	48	·	·	73*	50*
O=C(N/N=C/c1ccc(OCc2ccc(F)cc2)cc1)c1ccccc1	-3	-21	-25	0	4	·
CCOc1cnn(-c2ccccc2)c(=O)c1Cl	·	-15	·	·	-1	·
CCCOc1ccccc1C1CC(=O)NC2=C1C(=O)CCC2 (stereo not given)	18	-6	21	28*	37*	33*
Cc1ccc2c(CN(C)Cc3ccc(OC(F)F)cc3)cc(=O)oc2c1C	·	1	·	·	4	·
CC(C)C(C)NC(=O)COC(=O)/C=C/c1ccc(S(=O)(=O)N2CCc3ccccc32)cc1 (stereo not given)	5	-3	-2	6	7	·
N#C/C(=C\c1ccccn1)c1ccccn1	·	-46	·	·	28*	17
SMILES	Ba/F3 V617F tox	KLF5 inh	APP transl inh	BaF3 parental	IEC-6 tox	IEC-6 cytotox cf
CCn1c(=O)c2c(nc3n2CCCN3c2cccc(C)c2)n(C)c1=O	-1	-30	·	2	1	·
COc1cc(CNCCc2ccc(S(N)(=O)=O)cc2)ccc1OCc1ccc(Cl)cc1	1	-8	11	12	-2	·
CCCCCCCCNc1ncnc2ccccc12	70*	-3	20	63*	27*	13
COc1cccc(CN2CCNC(=O)C2CC(=O)N2CCCCO2)c1OC (stereo not given)	1	-17	6	11	-3	·
O=C1CC(c2cccc(Cl)c2)c2cc3c(cc2N1)CCC3 (stereo not given)	9	14	34	27*	28*	29*
C/C(=N\NC(=O)c1cc(C)nc2ccccc12)c1cccs1	0	18	·	2	29*	-2
CCOc1ccccc1C1CC(=O)Nc2cc3c(cc21)OCCO3 (stereo not given)	80*	60	14	78*	66*	54*
